High-throughput results as filed in PubChem BioAssay.
Wnt bcat act: activators of Wnt/beta-catenin signaling | Wnt/beta-catenin reporter cell assay, activator, plate reader | activation, % at 9.35 µM | 300,000 tested, 1.2% active | AID 743398; in the data active means activation above about 30%, passing the limit was not always enough;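 further: 0% = neutral control wells and 100% = positive control wells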
A3A deaminase: blocks human APOBEC3A ssDNA deamination. recombinant A3A, FAM/TAMRA ssDNA deamination fluorescence. inhibition, % at 20 µM. P31941. 330,000 tested, 0.41% active;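 active means at least 40% inhibition at 20 µM here, with at most 30% in a related deaminase screen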;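 further: plate controls were A3A with DMSO for no effect and wells lacking A3A enzyme for full effect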
esBAF inh: blocks esBAF chromatin remodeling in mouse ES cells. Bmi1-luciferase knock-in reporter, 24 h; 100% = twice the neutral-well signal. reporter increase, % at 12.5 µM. 350,000 tested, 2% active. AID 602393; in the data active means activation above about 40%;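 further: 0% = median of the plate's neutral control wells and 100% = double that signal; a rise in the Bmi1 reporter signal indicates esBAF inhibition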
PHOSPHO1 block: inhibitors of human PHOSPHO1 phosphatase. inhibition, % at 13.3 µM. recombinant PHOSPHO1, absorbance phosphatase assay. Q8TCT1. 290,000 tested, 1.1% active; in the data active means inhibition above about 60%
MITF act: MITF TRPM1 promoter activation in melanoma cells; SK-MEL-5 TRPM1-promoter luciferase, 24 h; % of positive control, neutral wells = 0; 300,000 tested, 0.75% active; activation, % at 12.5 µM; AID 588334;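 active means mean activation of at least 80% with every replicate also reaching 80%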;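 further: 0% = neutral control wells and 100% = parthenolide positive control wells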
A3G deaminase: inhibitors of human APOBEC3G DNA deaminase | inhibition, % at 20 µM | 330,000 tested, 0.28% active | Q9HC16 | recombinant A3G, ssDNA deamination FAM/TAMRA fluorescence;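 active means inhibition of at least 40% at 20 µM, with no more than 30% in the related APOBEC3A deaminase screen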;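 further: plate controls were DMSO wells with A3G for no effect and wells lacking A3G enzyme for full effect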
Target sequence (Q9HC16 whole entry, looked up): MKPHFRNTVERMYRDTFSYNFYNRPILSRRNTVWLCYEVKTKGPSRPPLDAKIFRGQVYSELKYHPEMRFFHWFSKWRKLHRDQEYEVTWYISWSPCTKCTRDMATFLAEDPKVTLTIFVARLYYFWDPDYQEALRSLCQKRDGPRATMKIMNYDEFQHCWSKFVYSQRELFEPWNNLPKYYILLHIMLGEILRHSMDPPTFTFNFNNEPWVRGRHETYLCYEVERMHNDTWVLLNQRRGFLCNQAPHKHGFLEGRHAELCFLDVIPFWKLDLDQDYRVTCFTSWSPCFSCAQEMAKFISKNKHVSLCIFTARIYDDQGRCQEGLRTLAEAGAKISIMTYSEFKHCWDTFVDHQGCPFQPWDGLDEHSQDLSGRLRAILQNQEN
APOBEC3A confirm: confirmation of human APOBEC3A DNA deaminase inhibitors; inhibition, % at 20 µM; 1,400 tested, 63% active; recombinant A3A, ssDNA deaminase UDG fluorescence assay; shares compounds with A3A deaminase;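 active means inhibition reaching a set limit, 80% of the first screen's cutoff, at 20 µM in any replicate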;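 further: plate controls were DMSO wells with A3A for no effect and wells lacking A3A enzyme for full effect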
UDG ctr A3A: inhibits UDG, flagging false APOBEC3A inhibitors | AID 504714 | UDG counterscreen, FAM/TAMRA uracil oligo fluorescence | inhibition, % at 20 µM | 1,000 tested, under 10 active | shares compounds with A3A deaminase; call rule not given here
Numbers without * were called inactive; · = no result given. Sampled rows, rich in hits. Any-hit rate of the full collection: about 3.6%.

SMILES	Wnt bcat act	A3A deaminase	esBAF inh	PHOSPHO1 block	MITF act	A3G deaminase	APOBEC3A confirm	UDG ctr A3A
CC(C)CC#Cc1ccc2c(c1)O[C@H](CN(C)Cc1ccc3c(c1)OCO3)[C@@H](C)CN([C@@H](C)CO)S2(=O)=O	·	·	-1	·	·	·	·	·
COc1ccc(S(=O)(=O)Nc2cccc3c2O[C@H](CN(C)Cc2ccc(C(F)(F)F)cc2)[C@H](C)CN([C@H](C)CO)C3=O)cc1	·	·	4	·	·	·	·	·
CCC(Sc1nnnn1C)C(=O)Nc1ccc(C(C)=O)cc1 (stereo not drawn)	·	40*	30	-13	19	18	29	·
COc1ccc(/C=C2\C(=O)NCC(=O)N2C)cc1	0	52*	1	18	6	14	75*	-3
Cc1ccc(C(=O)NCC(=O)OCc2csc(-c3ccccc3)n2)cc1	2	-1	·	-4	3	-7	·	·
C[C@H](CO)N1C[C@H](C)[C@@H](CN(C)Cc2ccccn2)Oc2ncc(C#CC3(O)CCCC3)cc2C1=O	·	·	3	·	·	·	·	·
CC1=C(C(=O)OCc2ccc([N+](=O)[O-])cc2)N2C(=O)C(NC(=O)Cc3ccccc3)C2SC1 (stereo not drawn)	-2	50*	-9	36	-6	-2	40*	-3
Cc1ccc(S(=O)(=O)N2CCC(C(=O)Nc3ccc(N4CCOCC4)cc3)CC2)cc1C	-2	43*	·	·	-7	4	11	·
COc1ccccc1OCCSc1nnc(CNC(=O)c2ccco2)n1C	-1	48*	-4	-10	7	6	27	·
CC[N+](C)(CC)CC(=O)OCC1C(C)C=C(C)CC1C (stereo not drawn)	4	73*	·	-25	·	22	82*	3
O=C(Nc1ccc(C(F)(F)F)cc1)N[C@H]1C=C[C@@H](CC(=O)N2CCCCC2)O[C@H]1CO	·	·	1	·	·	·	·	·
COc1ccc(NC(=O)N(C)C[C@H]2OCCCC[C@H](C)Oc3ccc(N(C)C)cc3C(=O)N([C@H](C)CO)C[C@H]2C)cc1	·	·	-1	·	·	·	·	·
O=C(Cc1ccc(S(=O)(=O)N2CCOCC2)s1)Nc1nc2c(s1)CCCC2	·	78*	-50	94*	8	19	73*	1
Cc1[nH]c2ccccc2c1/C=C(\C#N)C(=O)NC(C)c1ccccc1 (stereo not drawn)	-8	41*	8	94*	-9	9	72*	1
COC(=O)C1=C(C)N(Cc2ccccc2)C(=NCCc2cccnc2)N[C@H]1c1ccc(Br)cc1	·	45*	1	·	-80	12	54*	2
COc1cc(NC(=O)c2noc3c2CCC3)c(OC)cc1Cl	·	49*	2	12	-13	21	55*	1
O=S(=O)(Nc1ccon1)c1ccc(Br)s1	7	76*	2	18	-17	-5	-2	-3
COc1ccc(C(O)c2ncc(-c3cccc(OC)c3)[nH]2)cc1 (stereo not drawn)	-1	·	4	·	·	·	·	·
NC(=O)c1cc(-c2csc(NCCc3ccccc3)n2)ccc1O	3	-8	6	24	18	-13	·	·
CCCC1=[N+](CC)CCn2c(C)ccc21	·	60*	-9	37	-6	20	76*	0
COc1ccc(N(Cc2cc3cc(C)ccc3[nH]c2=O)C(C)=O)cc1	0	47*	-1	52	·	-4	-3	0
CCN1/C(=C\C(C)=O)Sc2ccc(OC)cc21	·	58*	-5	61*	4	16	67*	2
O=C1CC(c2cccs2)Sc2nc3ccccc3n21 (stereo not drawn)	·	3	·	18	6	-3	·	·
COc1ccc(S(=O)(=O)C(C#N)c2nc3ccccc3nc2N2CCCC(C)C2)cc1 (stereo not drawn)	·	-6	1	59	-9	-1	·	·
O=C(N[C@@H]1CC[C@H](CCn2cc(C3(O)CCCC3)nn2)O[C@H]1CO)C1CCCCC1	·	·	3	·	·	·	·	·
Clc1ccc(Nc2nc(-c3ccncc3)cs2)cc1	·	0	29	·	76	-5	·	·
O=C(C[C@H]1C=C[C@H](NC(=O)c2cccc(F)c2)[C@H](CO)O1)NCc1ccccc1	·	·	-1	·	·	·	·	·
CCc1nnc(NC(=O)c2c(-c3ccccc3)noc2C)s1	-1	-3	2	49	3	-12	·	·
